Pf growth 96h: P. falciparum growth inhibition at 96 hours. P. falciparum luciferase reporter growth, 96 h. Potency, µM (series often up to 28.7 µM), for the others: at the top dose activity change, negative = inhibition, usual class: inhibitors. hit rate 6.9% among 320,000. AID 504834; note: potency is the fitted concentration of half-maximal effect; % is set by controls: 0 for no effect and ±100 for the full control effect
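Cell-based qHTS: luciferase-tagged P. falciparum in erythrocytes (2% hematocrit, 0.05% parasitemia final) incubated with compounds for 96 hours, 37 C, 5% CO2; luciferase detection reagent then added and luminescence measured.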
AMA1-RON2 inh: inhibitors of Plasmodium falciparum AMA1-RON2 interaction | AlphaScreen AMA1-biotinylated RON2 peptide binding | Potency, µM (titrated, usually from 58.2 µM), inactives show at the highest dose activity change, negative = inhibition, hits mostly inhibitors | hit rate 0.2% among 360,000;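 note: potency is the fitted concentration of half-maximal effect; 0% = vehicle wells and -100% = peptide control; nearly all actives have a fitted effect of over 45% in size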
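AMA1 (3D7) with his tag at 25 nM final met compounds first, then biotinylated RON2 peptide at 25 nM; detection used donor plus acceptor beads, 10 µg/mL apiece, read by AlphaScreen after 30 min at room temperature.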
SARS PLpro yeast: SARS-CoV PLP inhibition in yeast | AID 485353 | S. cerevisiae expressing SARS-CoV PLpro, growth rescue | Potency, µM (highest dose often 32.9 µM), inactives show top-dose activity, positive = growth rescue, most hits filed as activators | hit rate 0.19% among 330,000; calls by dose curve; note: potency is the fitted concentration of half-maximal effect; 0% is about no effect; nearly all actives have a fitted effect of over 55% in size
Shiga inhibitor: inhibitors of Shiga toxin in Vero cells; Vero cells, Shiga toxin protein synthesis inhibition reporter; inhibition, % at 38.7 µM; hit rate 9.2% among 290,000; AID 2315; in the data active = inhibition mostly above about 28%, no sharp cut-off; inactive = mostly below about 43%; note: 0% is about no effect
Pf growth 48h: P. falciparum growth inhibition at 48 hours (one generation); P. falciparum luciferase growth in erythrocytes, 48 h; Potency, µM (series often up to 28.7 µM), for the others: at the highest dose activity change, negative = inhibition, usual class: inhibitors; hit rate 5.9% among 310,000; AID 504832; note: potency is the fitted concentration of half-maximal effect; % is set by controls: 0 for no effect and ±100 for the full control effect
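In quantitative HTS format, infected erythrocytes bearing luciferase-reporter parasites were treated for a single generation at 37 C. Luminescence after adding detection reagent served as the growth measure.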
Cycloheximide cs: affects cycloheximide protein synthesis inhibition readout, counter-screen; cell reporter, cycloheximide protein synthesis inhibition counterscreen; max response, %; hit rate 12% among 300,000; in the data active = max response mostly above about 13%, no sharp cut-off; inactive = mostly below about 14%; note: read at 38.3 µM for the half of the compounds with a filed dose; 0% is about no effect
An asterisk follows results filed as active; ? = inconclusive; / = not tested or not shown; [ ] = remark or other dose. Compounds with a hit are over-represented: about 19% of the library has one in this group of screens. Unless noted, calls come from the whole dose curve; as a rule, active = well fitted curve in the direction sought with a large enough effect; inconclusive = small, poorly fitted or top-dose-only effect, or another doubt; inactive = no such curve, though single readings can be large; an effect the other way counts as inactive or inconclusive.

SMILES	Pf growth 96h	AMA1-RON2 inh	SARS PLpro yeast	Shiga inhibitor	Pf growth 48h	Cycloheximide cs
COc1ccc(CCN(Cc2cc3ccc(C)cc3n3nnnc23)C(C)=O)cc1OC	3%	-2%	-4%	-10	2%	8
CCOC(=O)C(NCc1ccccc1OC)(NC(=O)CC)C(F)(F)F (stereo not given)	103%	3%	5%	15	43%	-1
Cc1ccc(C(=O)C2CN3CCC2CC3)cc1 (stereo not given)	12%	2%	12%	-6	-23%	6
CCN1C(=O)/C(=C\c2ccc3c(c2)OCO3)C(C(=O)OC)=C1C	1.9µM*	-23%	-8%	-15	3%	-2
S=C(Nc1cccc(Cl)c1)Nc1cccc2cnccc12	4.1µM*	-10%	-74%	56*	0%	47*
Cc1nn(CCCC(=O)NCCc2ccccc2)c(=O)c2nccn12	12%	0%	0%	15*	14%	7
CCCCOC(=O)Nc1nc2ccc(OC)cc2s1	-7%	-8%	1%	53*	61%	38*
COc1cc(OC)c(NC2c3ccccc3C(=O)N2c2cc(C)ccn2)cc1Cl (stereo not given)	12µM*	-13%	9%	-4	-12%	-1
Cc1cccc(C)c1OCCNC(=O)OCc1ccccc1	?	13%	2%	9	9%	-3
COc1ccc(OC)c(S(=O)(=O)NC(=O)C2(C)CCN2C(=O)CC2CCCC2)c1 (stereo not given)	/	0%	/	/	/	/
COc1cc(-c2nnc(COC(=O)C3c4ccccc4Oc4ccccc43)o2)cc(OC)c1OC	/	-9%	-1%	-2	-12%	-3
Cc1ccc(CNC(=O)COc2ccccc2-c2ccccc2)cc1	10µM*	-8%[2.32 µM]	-11%	12	-14%	-1
CCOc1ccc2c(c1)ncn2Cc1ccccc1	0%	6%	14%	108*	49%	24*
C(#Cc1ccccc1)CN1CCN(c2ccccn2)CC1	?	-25%	?	28	-7%	25*
Nc1ccccc1-n1c(=O)n(Cc2ccccc2F)c(=O)c2[nH]cnc21	1%	0%	0%	-4	-17%	1
COc1ccc([N+](=O)[O-])cc1NC(=O)Cc1ccc(Cl)cc1	10µM*	1%	-15%	-11	-12%	-2
COc1ccc([C@@H]2CC(=O)c3c(O)cc(O)cc3O2)cc1O	43%	-11%	/	/	-7%	/
CC(=O)c1cccc(NC(=O)CSc2n[nH]c(=O)n2C2CC2)c1	/	-1%	-19%	/	/	/
COc1ccc(N=C2S/C(=C\c3ccc(C)s3)C(=O)N2CC(C)C)cc1	?	19%	3%	-8	?	1
O=C(NCc1ccc(F)cc1F)[C@@H]1CCCN1C(=O)[C@@H]1CCCN1C(=O)c1cccs1	/	-3%	/	/	/	/
CN(C)C(=O)c1cc(C(=O)c2ccc(Cl)cc2Cl)c[nH]1	84%	-19%	-1%	99*	/	51*
O=C(CNC(=O)c1ccc(Br)cc1)c1ccccc1	264%	0%	-3%	29*	95%	28*
CCN1CCN(Cc2c(O)ccc3c2O/C(=C\c2ccccc2)C3=O)CC1	12µM*	?	13%	-4	?	1
COc1ccc(C(C)=O)cc1COC(=O)c1c(C)noc1C	-25%	3%	-1%	-27	/	-4
Cc1ccc(S(=O)(=O)N2CCN(C)CC2)c(C)c1	2.6µM*	0%	8%	-12	-1%	-4
CC(C)=CCc1c(O)cc(O)c2c1OC(c1ccc(O)cc1)CC2=O (stereo not given)	/	-11%	/	/	/	/
CCOc1ccc(C2=CS/C(=C(\C#N)c3nnc4n3CCCCC4)N2CC)cc1	-3%[5.75 µM]	0%	-1%	-12	?	1
O=C(CN1CCCCCCC1)N/N=C/c1ccc([N+](=O)[O-])o1	113%	10µM*	-1%	2	?	5
CSc1nc(NCc2ccco2)c2ccccc2n1	-32%	15%	-13%	14	/	-4
